Screens from PubChem BioAssay.
Pol eta inh: blocks human DNA polymerase eta activity | recombinant Pol eta, fluorescent DNA replication assay | Q9Y253 | 1.2% of 390,000 active | AID 588591 | Potency, µM (doses to about 114 µM), usual class: inhibitors
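Pol eta (10 nM) was preincubated with compounds for 15 min at room temperature, after which fluorescent replication substrate (50 nM final) was added to start the reaction. Fluorescence was read kinetically at 0 and 10 min.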
POLK inh: blocks human DNA polymerase kappa activity; Q9UBT6; purified Pol kappa, fluorescent DNA synthesis assay, 10 min; Potency, µM (titrated, usually from 107 µM), hits mostly inhibitors; 0.53% of 400,000 active; AID 588579
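Kinetic fluorescence screen: compound preincubated 15 min RT with 10 nM enzyme; 50 nM substrate (final) initiates; reads at 0/10 min.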
ALOX12 inh: inhibitors of human 12S-lipoxygenase ALOX12; Potency, µM (top dose mostly 108 µM), actives largely listed as inhibitors; purified 12hLO, xylenol orange hydroperoxide absorbance; 1.1% of 580,000 active
Target sequence (P18054 whole entry, looked up): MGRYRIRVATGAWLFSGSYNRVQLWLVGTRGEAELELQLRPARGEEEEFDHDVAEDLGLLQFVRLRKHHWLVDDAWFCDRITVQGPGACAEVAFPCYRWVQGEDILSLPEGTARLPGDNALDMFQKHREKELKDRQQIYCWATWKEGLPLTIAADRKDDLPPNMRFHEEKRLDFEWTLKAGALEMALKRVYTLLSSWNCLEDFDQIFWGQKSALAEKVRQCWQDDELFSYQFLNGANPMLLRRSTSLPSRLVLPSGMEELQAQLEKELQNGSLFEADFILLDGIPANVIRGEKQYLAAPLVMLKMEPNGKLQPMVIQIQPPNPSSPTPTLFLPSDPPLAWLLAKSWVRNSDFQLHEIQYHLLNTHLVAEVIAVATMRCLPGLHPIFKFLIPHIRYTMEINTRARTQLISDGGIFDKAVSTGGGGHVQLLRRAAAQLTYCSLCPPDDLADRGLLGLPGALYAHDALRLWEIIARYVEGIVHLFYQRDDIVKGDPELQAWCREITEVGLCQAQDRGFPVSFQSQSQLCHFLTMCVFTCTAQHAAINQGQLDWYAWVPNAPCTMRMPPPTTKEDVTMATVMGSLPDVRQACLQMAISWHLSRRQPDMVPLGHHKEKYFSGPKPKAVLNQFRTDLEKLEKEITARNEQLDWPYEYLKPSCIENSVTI
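Purified human 12hLO at 150 nM in 25 mM Hepes, 0.01% Triton X-100, pH 7.0, preincubated 15 min at room temperature with compound. Reaction started with 40 uM arachidonic acid, 30 min at room temperature. Hydroperoxide measured by Fe-xylenol orange, 573/405 nm absorbance ratio.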
PI5P4Ka inh: PI5P4K alpha (human) kinase inhibition | P48426 | PI5P4Kalpha enzyme, ADP-Glo luminescence, 60 min; stronger effect = lower value | max response, % | 1.2% of 330,000 active | AID 652105; active = max response of -50% or lower; inconclusive = between -30% and -50%; inactive = -30% or higher; also: value at the top dose of about 77 µM
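Reactions run in 0.038 M HEPES pH 7.4, 0.28 mM EGTA, 0.1% CHAPS and 5% DMSO, with PI5P4Kalpha, substrate, compound and 5 microM ATP final, one hour at room temperature. Readout is ADP-Glo luminescence.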
Pol beta inh: inhibitors of human DNA polymerase beta | P06746 | Pol beta primer extension/strand displacement, fluorescence kinetic | Potency, µM (titrated, usually from 114 µM), actives largely listed as inhibitors | 1.3% of 340,000 active | AID 485314
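Human Pol beta at 10 nM; strand-displacement substrate 50 nM final. Compound exposure 15 min at room temperature before start, reaction 10 min at room temperature.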
Pol iota inh: DNA polymerase iota (human) inhibition; Q9UNA4; Pol iota fluorescent replication assay, 10 min; Potency, µM (series often up to 115 µM), most hits filed as inhibitors; 1% of 390,000 active; AID 588590
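Fluorescent replication assay read twice, at 0 min and 10 min after adding 50 nM (final) substrate. Enzyme (10 nM) and compounds were first incubated 15 min at room temperature; enzyme-free buffer wells were negative controls.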
Large screens that a line does not name were inactive. Only some compounds are listed: those with a hit (about 2.9% of all), similar ones and a draw of the others. Unless noted, calls follow the shape of the dose curve; as a rule, active = well fitted inhibition curve with a large enough effect; inconclusive = small, poorly fitted or top-dose-only effect, or another doubt; inactive = no such curve, though single readings can be large or run the other way.

O=C1OC(c2ccc(O)c(S(=O)(=O)O)c2)(c2ccc(O)c(S(=O)(=O)O)c2)c2c(Br)c(Br)c(Br)c(Br)c21	POLK inh 28.2µM (no result: Pol eta inh, ALOX12 inh, PI5P4Ka inh, Pol beta inh, Pol iota inh)
CN(N=O)c1cc(O)ccc1O	Pol eta inh 1.41µM, POLK inh inconclusive, ALOX12 inh inconclusive, Pol beta inh 1.26µM, Pol iota inh 11.2µM (no result: PI5P4Ka inh)
Cc1[nH]nc2c1C(c1ccc(-c3ccccc3F)o1)SCC(=O)N2 (stereo not drawn)	none (no result: Pol eta inh, POLK inh, PI5P4Ka inh, Pol beta inh, Pol iota inh)
CC[C@H](C)/C=C(C)/C=C/C1=CC2=C(Cl)C(=O)[C@@](C)(OC(C)=O)C(=O)C2=CO1	Pol eta inh 20µM, POLK inh inconclusive, PI5P4Ka inh -87.1, Pol iota inh inconclusive (no result: ALOX12 inh, Pol beta inh)
Cc1cccc(NC(=O)N2[C@H]3CC[C@@H]2c2cncnc2C3)c1	none (no result: Pol eta inh, POLK inh, PI5P4Ka inh, Pol beta inh, Pol iota inh)
CCN1CCN(S(=O)(=O)c2ccc(Cl)c(C(=O)Nc3ccc(C(=O)N(CC)CC)cc3)c2)CC1	ALOX12 inh 20µM
Cc1cccc(-n2c(O)c(/C=N/Nc3nc4c(c(=O)n(C)c(=O)n4C)n3C)c(=O)[nH]c2=S)c1	Pol eta inh inconclusive, ALOX12 inh 31.6µM, PI5P4Ka inh inconclusive
Cc1ccc(-n2c(/C=C/c3ccco3)nc3ccccc3c2=O)cc1	ALOX12 inh 15.8µM (no result: Pol eta inh, POLK inh, PI5P4Ka inh, Pol beta inh, Pol iota inh)
O=C1NC(=O)C(=Cc2cc(Cl)ccc2OCc2ccc(C(=O)O)cc2)C(=O)N1	PI5P4Ka inh -71.1, Pol iota inh inconclusive
C=CCN1C(=O)NC(=O)/C(=C/c2ccc(OC)c(COc3ccc(NC(C)=O)cc3)c2)C1=O	Pol eta inh inconclusive, PI5P4Ka inh -66.1
O=[N+]([O-])c1cccc2c([N+](=O)[O-])cccc12	none (no result: Pol beta inh)
CCN(CC)C[C@H]1CN2CC[C@H]1C[C@@H]2CNC(=O)Nc1cccc(SC)c1	none (no result: Pol eta inh, POLK inh, PI5P4Ka inh, Pol beta inh, Pol iota inh)
CC(Nc1ccc([N+](=O)[O-])c2nonc12)c1ccccc1Cl (stereo not drawn)	none (no result: Pol eta inh, POLK inh, PI5P4Ka inh, Pol beta inh, Pol iota inh)
O=C1NC(=O)C(Sc2ccccc2[N+](=O)[O-])C(=O)N1	ALOX12 inh 10µM, PI5P4Ka inh -54.0, Pol iota inh 10µM
COc1ccc(OC)c(N=Cc2c(O)[nH]c(=O)[nH]c2=O)c1	PI5P4Ka inh -55.8
CNc1nc(N2C[C@H]3CN(CCOC)C[C@@]3(C(=O)O)C2)ncc1F	none (no result: Pol eta inh, POLK inh, PI5P4Ka inh, Pol beta inh, Pol iota inh)
CNc1cc(Cl)c2nonc2c1[N+](=O)[O-]	ALOX12 inh inconclusive, Pol beta inh 89.1µM, Pol iota inh 10µM
Cc1cccc(C)c1OCc1n[nH]c(=S)n1N	ALOX12 inh inconclusive
CCC(C)/C=C(C)/C=C/C1=CC2=C(Cl)C(=O)C(C)(OC(C)=O)C(=O)C2=CO1 (stereo not drawn)	Pol iota inh inconclusive (no result: ALOX12 inh)
COCc1nc(C2CC(N)C2)cc(N2CCCN3CCC[C@H]3C2)n1 (stereo partly drawn)	none (no result: Pol eta inh, POLK inh, PI5P4Ka inh, Pol beta inh, Pol iota inh)
C=CCN1C(=O)NC(=O)/C(=C/c2ccc(OC)c(CSc3ccccn3)c2)C1=O	Pol eta inh inconclusive, ALOX12 inh inconclusive, PI5P4Ka inh -71.4
NNc1n[nH]c(=S)n1N	Pol iota inh 15.8µM
Cc1c(OC(=O)N(C)C)ccc2c1O/C(=C\c1ccco1)C2=O	ALOX12 inh inconclusive, Pol beta inh 50.1µM
Cc1nc(-c2ccc(N(C)C)cc2)cc([C@H]2CN3CC[C@H]2C[C@@H]3CNC(=O)NC(C)C)n1	none (no result: Pol eta inh, POLK inh, PI5P4Ka inh, Pol beta inh, Pol iota inh)
C=CCN1C(=O)NC(=O)/C(=C/C=C/c2ccccc2)C1=O	ALOX12 inh inconclusive, PI5P4Ka inh inconclusive
COc1cc(/C=C2\C(=O)NC(=O)N(c3ccccc3)C2=O)c([N+](=O)[O-])cc1OC	ALOX12 inh inconclusive
c1ccc(Nc2ccc(Nc3ccccc3)cc2)cc1	ALOX12 inh 14.1µM (no result: Pol beta inh)
[Hg+][c]1ccccc1	Pol iota inh 14.1µM (no result: Pol eta inh, ALOX12 inh, PI5P4Ka inh, Pol beta inh)
CCN(CC)C(=O)c1ccc(NC(=O)c2cc(-c3ccco3)nc3ccccc23)cc1	ALOX12 inh 31.6µM (no result: Pol eta inh, POLK inh, PI5P4Ka inh, Pol beta inh, Pol iota inh)
CCN(CC)C(=O)c1ccc(NC(=O)Cn2nc(-c3ccccc3)c3ccccc3c2=O)cc1	none (no result: Pol eta inh, POLK inh, PI5P4Ka inh, Pol beta inh, Pol iota inh)
CCC1CCC(=O)O1 (stereo not drawn)	none (no result: Pol eta inh, POLK inh, PI5P4Ka inh, Pol beta inh, Pol iota inh)
CN1C(=O)NC(=O)/C(=C\C=C\c2ccccc2[N+](=O)[O-])C1=O	Pol eta inh inconclusive, ALOX12 inh inconclusive, PI5P4Ka inh inconclusive, Pol iota inh 14.1µM
CCN(CC)C(=O)c1ccc(NC(=O)c2cccc(C(F)(F)F)c2)cc1	none
